Tests used:
[1] = molecular target: Serine/threonine-protein kinase SIK1 (Homo sapiens) (UniProt P57059); conditions: at 10 µM
[2] = molecular target: SRSF protein kinase 1 (Homo sapiens) (UniProt Q96SB4); conditions: at 1 µM
[3] = molecular target: SRSF protein kinase 1 (Homo sapiens) (UniProt Q96SB4); conditions: at 10 µM
[4] = molecular target: SRSF protein kinase 2 (Homo sapiens) (UniProt P78362); conditions: at 1 µM
[5] = molecular target: SRSF protein kinase 2 (Homo sapiens) (UniProt P78362); conditions: at 10 µM
[6] = molecular target: Serine/threonine-protein kinase 33 (Homo sapiens) (UniProt Q9BYT3); conditions: at 1 µM
[7] = molecular target: Serine/threonine-protein kinase 33 (Homo sapiens) (UniProt Q9BYT3); conditions: at 10 µM
[8] = molecular target: Serine/threonine-protein kinase PLK2 (Homo sapiens) (UniProt Q9NYY3); conditions: at 1 µM
[9] = molecular target: Serine/threonine-protein kinase PLK2 (Homo sapiens) (UniProt Q9NYY3); conditions: at 10 µM
[10] = molecular target: Tyrosine-protein kinase SYK (Homo sapiens) (UniProt P43405); conditions: at 1 µM

Sequence of SRSF protein kinase 2 (Homo sapiens) (P78362 whole entry, looked up): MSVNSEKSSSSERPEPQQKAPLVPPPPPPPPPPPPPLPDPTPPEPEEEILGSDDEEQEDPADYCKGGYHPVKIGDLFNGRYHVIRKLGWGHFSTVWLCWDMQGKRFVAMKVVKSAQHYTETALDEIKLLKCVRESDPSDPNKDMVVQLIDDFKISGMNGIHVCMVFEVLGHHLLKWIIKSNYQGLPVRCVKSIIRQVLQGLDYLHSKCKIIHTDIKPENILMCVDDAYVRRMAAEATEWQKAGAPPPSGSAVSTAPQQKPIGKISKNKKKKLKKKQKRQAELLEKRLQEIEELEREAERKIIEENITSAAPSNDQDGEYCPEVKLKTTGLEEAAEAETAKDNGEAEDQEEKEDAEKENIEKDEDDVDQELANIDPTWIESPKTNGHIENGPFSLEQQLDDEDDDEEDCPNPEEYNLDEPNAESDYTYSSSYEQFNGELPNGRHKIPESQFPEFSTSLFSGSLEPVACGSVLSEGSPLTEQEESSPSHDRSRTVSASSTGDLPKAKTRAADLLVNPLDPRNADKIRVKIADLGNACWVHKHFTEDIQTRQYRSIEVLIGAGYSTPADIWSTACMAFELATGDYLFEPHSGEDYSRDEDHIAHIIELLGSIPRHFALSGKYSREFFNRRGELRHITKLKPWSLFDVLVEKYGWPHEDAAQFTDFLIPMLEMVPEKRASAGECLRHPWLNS
Sequence of Serine/threonine-protein kinase PLK2 (Homo sapiens) (Q9NYY3 whole entry, looked up): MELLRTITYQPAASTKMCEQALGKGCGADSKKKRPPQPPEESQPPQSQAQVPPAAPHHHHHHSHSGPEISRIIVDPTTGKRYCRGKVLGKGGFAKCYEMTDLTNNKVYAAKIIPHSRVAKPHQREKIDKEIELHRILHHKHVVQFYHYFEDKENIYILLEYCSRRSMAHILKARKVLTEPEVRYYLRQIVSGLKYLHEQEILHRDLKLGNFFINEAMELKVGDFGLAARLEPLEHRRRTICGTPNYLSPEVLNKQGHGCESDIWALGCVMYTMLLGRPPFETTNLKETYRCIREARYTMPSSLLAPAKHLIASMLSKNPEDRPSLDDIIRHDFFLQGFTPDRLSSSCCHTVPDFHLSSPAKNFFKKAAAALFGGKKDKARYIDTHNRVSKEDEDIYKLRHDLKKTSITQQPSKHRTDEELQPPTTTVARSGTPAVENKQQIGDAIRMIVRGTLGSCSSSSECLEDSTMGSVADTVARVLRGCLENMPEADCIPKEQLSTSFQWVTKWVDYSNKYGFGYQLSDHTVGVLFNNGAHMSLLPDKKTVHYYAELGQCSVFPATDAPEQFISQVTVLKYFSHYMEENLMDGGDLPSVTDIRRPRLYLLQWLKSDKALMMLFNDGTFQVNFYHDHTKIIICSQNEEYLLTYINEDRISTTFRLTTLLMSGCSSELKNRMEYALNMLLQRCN
Sequence of SRSF protein kinase 1 (Homo sapiens) (Q96SB4 whole entry): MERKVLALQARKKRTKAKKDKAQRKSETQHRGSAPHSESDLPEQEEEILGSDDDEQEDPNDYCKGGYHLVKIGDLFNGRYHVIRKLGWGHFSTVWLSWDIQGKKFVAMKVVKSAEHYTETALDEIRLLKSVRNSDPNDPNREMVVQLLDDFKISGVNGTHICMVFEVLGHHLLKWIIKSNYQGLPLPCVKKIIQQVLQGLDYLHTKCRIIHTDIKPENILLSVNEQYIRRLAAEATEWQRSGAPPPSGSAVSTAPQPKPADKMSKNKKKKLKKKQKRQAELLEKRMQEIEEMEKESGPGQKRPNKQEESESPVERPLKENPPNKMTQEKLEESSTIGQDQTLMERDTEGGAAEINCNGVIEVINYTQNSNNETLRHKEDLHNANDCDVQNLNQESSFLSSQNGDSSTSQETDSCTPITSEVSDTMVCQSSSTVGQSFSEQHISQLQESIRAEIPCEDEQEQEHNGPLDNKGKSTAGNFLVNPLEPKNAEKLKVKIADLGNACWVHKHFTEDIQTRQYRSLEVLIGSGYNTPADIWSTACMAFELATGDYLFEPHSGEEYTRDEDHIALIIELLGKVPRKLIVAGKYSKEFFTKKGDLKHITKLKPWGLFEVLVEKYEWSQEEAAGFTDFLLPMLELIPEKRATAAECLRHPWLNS
Sequence of Serine/threonine-protein kinase SIK1 (Homo sapiens) (P57059 whole entry): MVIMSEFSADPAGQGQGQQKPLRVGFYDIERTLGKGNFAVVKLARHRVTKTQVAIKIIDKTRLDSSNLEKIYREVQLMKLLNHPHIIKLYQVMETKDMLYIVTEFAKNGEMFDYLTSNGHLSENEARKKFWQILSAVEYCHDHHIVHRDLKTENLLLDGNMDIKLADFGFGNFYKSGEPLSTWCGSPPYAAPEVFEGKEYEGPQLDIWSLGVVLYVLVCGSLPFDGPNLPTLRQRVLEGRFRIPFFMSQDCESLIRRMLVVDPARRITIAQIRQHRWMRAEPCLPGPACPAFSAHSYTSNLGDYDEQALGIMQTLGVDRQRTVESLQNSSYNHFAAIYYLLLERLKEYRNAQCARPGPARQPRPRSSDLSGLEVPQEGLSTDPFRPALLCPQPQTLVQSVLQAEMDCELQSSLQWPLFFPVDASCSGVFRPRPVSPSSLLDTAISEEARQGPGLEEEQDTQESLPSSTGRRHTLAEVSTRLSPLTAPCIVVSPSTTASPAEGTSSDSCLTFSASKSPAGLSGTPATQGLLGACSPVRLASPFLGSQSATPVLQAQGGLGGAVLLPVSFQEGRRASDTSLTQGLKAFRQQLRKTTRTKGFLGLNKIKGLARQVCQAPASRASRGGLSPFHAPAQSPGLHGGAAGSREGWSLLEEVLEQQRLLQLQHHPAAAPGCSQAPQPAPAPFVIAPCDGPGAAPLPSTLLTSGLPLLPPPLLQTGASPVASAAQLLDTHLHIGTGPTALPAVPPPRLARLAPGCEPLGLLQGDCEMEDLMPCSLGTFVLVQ
Sequence of Serine/threonine-protein kinase 33 (Homo sapiens) (Q9BYT3 whole entry, looked up): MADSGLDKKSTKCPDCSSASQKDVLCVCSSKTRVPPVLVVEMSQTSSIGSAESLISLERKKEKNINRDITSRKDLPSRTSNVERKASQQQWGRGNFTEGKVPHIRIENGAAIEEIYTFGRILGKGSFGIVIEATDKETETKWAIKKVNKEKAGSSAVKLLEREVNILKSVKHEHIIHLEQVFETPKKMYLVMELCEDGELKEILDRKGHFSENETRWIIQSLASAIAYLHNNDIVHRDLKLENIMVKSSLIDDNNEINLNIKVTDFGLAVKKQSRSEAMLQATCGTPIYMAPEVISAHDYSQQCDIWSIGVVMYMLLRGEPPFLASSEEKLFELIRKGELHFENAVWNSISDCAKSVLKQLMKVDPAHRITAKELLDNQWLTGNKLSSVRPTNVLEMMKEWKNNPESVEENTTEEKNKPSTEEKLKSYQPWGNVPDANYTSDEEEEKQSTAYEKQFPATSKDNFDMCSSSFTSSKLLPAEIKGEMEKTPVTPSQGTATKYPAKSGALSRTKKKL

Structure (SMILES)	residual activity [1]	residual activity [2]	residual activity [3]	residual activity [4]	residual activity [5]	residual activity [6]	residual activity [7]	residual activity [8]	residual activity [9]	residual activity [10]
Oc1n[nH]c2nnc(-c3c(-c4ccccc4)nn4ccccc34)cc12	89%	97%	96%	101%	98%	95%	86%	97%	99%	106%
Cc1ccc(NC2=CC(=O)c3sc(C)nc3C2=O)cc1	91%	97%	96%	98%	87%	88%	92%	95%	93%	99%
O=C(O)c1ccc2c3c1cccc3c(=O)n1c3ccccc3nc21	83%	78%	21%	91%	33%	99%	59%	100%	94%	100%
N#CCCc1ccc2c(c1)-c1[nH]c3ccc([N+](=O)[O-])cc3c1CC(=O)N2						100%	52%			56%
C[C@@H](N)[C@H]1CC[C@H](C(=O)Nc2ccncc2)CC1	115%	95%	103%	103%	113%	106%		100%	101%	110%
c1ccc(-c2n[nH]cc2-c2ccnc3ccccc23)nc1	104%	106%	108%		87%	97%	94%	102%	96%	
COc1cc2ncnc(Nc3ccc(Oc4ccccc4)cc3)c2cc1OC	8%	106%	90%	105%	90%	98%	88%	104%	105%	110%
CC(=O)c1ccc(N2CCOCC2)cc1O	5%	98%		98%	95%	92%	105%	103%	98%	129%
O=[N+]([O-])c1ccc(-c2nc(-c3ccc(F)cc3)c(-c3ccncc3)[nH]2)cc1	106%	109%	109%	98%	85%	104%	101%	103%	104%	118%
Cn1cc(/C=C2\C(=O)Nc3ccc(S(N)(=O)=O)cc32)c2ccccc21	11%	39%	13%	36%	13%	22%	10%	94%	65%	38%
Nc1ccc2ncnc(NCCc3ccc(Oc4ccccc4)cc3)c2c1	75%	117%	114%	114%	70%	104%	91%	106%	104%	93%
CN(C)c1ccc(/C=C2\C(=O)Nc3ccccc32)cc1	88%	97%	101%	108%	85%		78%	106%	98%	123%
Ic1cccc(CSc2nnc(-c3ccncc3)o2)c1	100%	97%	102%	88%	79%	86%	80%	97%	97%	98%
Cc1cccc(-c2[nH]c(C(C)(C)C)nc2-c2ccc3c(c2)OCO3)n1	62%			106%	98%	93%		105%	100%	
O=C1Nc2cc(Br)ccc2/C1=C1/Nc2ccccc2/C1=N\O	8%	98%	84%	88%	70%	73%	72%	97%	96%	70%
O=C(Nc1cccc(Nc2cc(Nc3cccc(C(F)(F)F)c3)ncn2)c1)C1CC1	104%	96%	88%	90%	84%	99%	97%	100%	90%	112%
CO[C@H]1[C@@H](OC)C[C@H](C)[C@@H](OC)C2=CC(=O)C=C(NC(=O)/C(C)=C/C=C/[C@H](OC)[C@@H](OC(N)=O)/C(C)=C/[C@@H]1C)C2=O	54%	104%	102%	104%	91%	98%	98%	100%	91%	110%
O=C1Nc2ccccc2/C1=C1/Nc2ccccc2/C1=N\OCCC(O)CO (stereo not drawn)	30%			80%	38%	37%	7%		76%	32%
COc1cc2ncc(-c3ccccc3)nc2cc1OC					90%					

Structure (SMILES)	residual activity [1]	residual activity [2]	residual activity [3]	residual activity [4]	residual activity [5]	residual activity [6]	residual activity [7]	residual activity [8]	residual activity [9]	residual activity [10]
O=C1NC(=O)c2cc(Nc3ccc(F)cc3)c(Nc3ccc(F)cc3)cc21	0%	102%	93%	96%	95%	95%	101%	97%	96%	118%
CN(C)CCCn1cc(C2=C(c3c[nH]c4ccccc34)C(=O)NC2=O)c2ccccc21	11%	130%	63%		57%	79%	24%	113%	88%	120%
COc1ccc(OC)c2c(=S)c3ccccc3[nH]c12		91%	88%	97%	82%	94%	77%	89%	91%	94%
CCOc1cc2ncnc(Nc3cccc(Br)c3)c2cc1OCC	102%	83%	91%	102%	91%		92%	99%	88%	111%
COc1ccc(S(=O)(=O)N(CCO)c2ccccc2CN(C)C/C=C/c2ccc(Cl)cc2)cc1	79%	117%	96%	105%	81%	93%	91%		99%	97%
Cc1ccc(S(=O)(=O)/C=C/C#N)cc1	97%	101%	93%	95%	95%	103%	96%	98%	85%	104%
N#CC(C#N)=C(N)/C(C#N)=C/c1ccc(O)cc1	75%	100%	95%			97%	97%		63%	116%
Cc1cncc2cccc(S(=O)(=O)N3CCCN(C(=O)CN)C[C@H]3C)c12	90%			94%	94%				93%	
CNc1cc2c(Nc3cccc(Br)c3)ncnc2cn1	57%	93%	97%	98%	92%	96%	93%	106%	89%	117%
Cc1cc(Nc2nc(-c3ccccc3)nc3ccccc23)n[nH]1	10%	73%	15%	67%	17%	77%	24%		56%	16%
c1ccc(-c2n[nH]c3c2oc2ccccc23)cc1	8%			98%	89%	94%	81%	94%	89%	115%
Cc1nc2cc3nc(-c4cccs4)cnc3cc2n1C	88%	99%	107%	98%	86%	106%	100%	102%	95%	131%
O=C1Nc2ccc(Br)cc2/C1=C\c1cc2c([nH]1)CCCC2	107%							105%	99%	123%
COc1ccc(CNc2nc(N(CCO)CCO)nc3c2ncn3C(C)C)cc1	78%	95%	67%	86%	65%	96%	83%	91%	94%	94%
Cn1cnc2cc3c(Nc4cccc(Br)c4)ncnc3cc21	9%	100%	91%	94%	87%	93%	95%	106%	98%	129%
COc1cc2ncnc(Nc3ccc(NC(=O)c4ccccc4)cc3)c2cc1OC	18%			107%	103%	109%	108%		85%	
CC(=O)O/N=C1\C(=C2\C(=O)Nc3cc(Br)ccc32)Nc2ccccc21	3%	106%	100%	102%	78%	98%	79%	104%	98%	80%
O=C(Nc1cccc(Nc2nccc(Nc3cccc(C(F)(F)F)c3)n2)c1)C1CC1	50%	107%	87%	96%	90%	102%	89%	102%	73%	79%
CCN(CC)C(=O)c1ccc(Nc2nc(OCC3CCCCC3)c3nc[nH]c3n2)cc1	4%		43%	74%	31%	82%	18%			64%

— ChEMBL document CHEMBL2218924, “A broad activity screen in support of a chemogenomic map for kinase signalling research and drug discovery” (Biochem J, 2013)
